Screening results (PubChem)
TDP1 inh: qHTS Assay for Inhibitors of Tyrosyl-DNA Phosphodiesterase (TDP1); Tyrosyl-DNA phosphodiesterase 1 (Homo sapiens), Q9NUW8; AID 485290, 2010; 0.28% of 350,000 active; Potency, µM (doses to about 130 µM), inactives show at the highest dose activity change, negative = inhibition, hits mostly inhibitors; recombinant TDP1, AlphaScreen DNA substrate cleavage; further: potency means the concentration at half of the fitted maximal effect; on the % scale 0 is the no-effect control and ±100 the full control effect; nearly all actives have a fitted effect of over 40% in size
Target sequence (Q9NUW8 whole entry, looked up): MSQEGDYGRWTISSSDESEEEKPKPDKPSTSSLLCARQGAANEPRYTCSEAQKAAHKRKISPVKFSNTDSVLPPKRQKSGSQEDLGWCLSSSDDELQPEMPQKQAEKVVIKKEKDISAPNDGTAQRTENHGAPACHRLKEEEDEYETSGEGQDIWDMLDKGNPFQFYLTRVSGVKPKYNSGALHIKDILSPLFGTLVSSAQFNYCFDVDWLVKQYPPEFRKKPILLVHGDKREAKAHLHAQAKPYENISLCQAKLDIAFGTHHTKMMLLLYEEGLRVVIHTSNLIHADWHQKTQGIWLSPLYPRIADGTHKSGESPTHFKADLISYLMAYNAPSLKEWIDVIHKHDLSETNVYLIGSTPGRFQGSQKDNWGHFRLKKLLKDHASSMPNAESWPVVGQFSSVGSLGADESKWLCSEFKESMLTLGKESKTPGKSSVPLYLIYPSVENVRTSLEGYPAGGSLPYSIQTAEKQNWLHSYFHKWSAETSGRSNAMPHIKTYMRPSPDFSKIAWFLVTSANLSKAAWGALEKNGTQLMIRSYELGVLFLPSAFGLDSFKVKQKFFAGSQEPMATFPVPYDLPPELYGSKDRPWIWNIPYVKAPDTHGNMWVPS
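Recombinant human Tdp1 (E. coli-expressed, 1 nM final) preincubated with compounds 15 min at room temperature, then 5'-biotin/3'-phosphotyrosine-FITC DNA substrate (15 nM final) added for 5 min. AlphaScreen beads (10 ug/ml final) added 10 min; cleavage lowers signal.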
uPA generation: qHTS for Inhibitors of Cell Surface uPA Generation. cell surface uPA generation assay, qHTS. Potency, µM (series often up to 38.3 µM), for inactives: at the highest dose activity change, negative = inhibition, hits mostly inhibitors. 0.31% of 330,000 active. AID 540303, 2011; active means well fitted inhibition curve with a large enough effect; inconclusive means small, poorly fitted or top-dose-only effect; inactive means no such curve, though single readings can be large or run the other way; tested in mouse RAW 264.7 cells; further: potency means the concentration at half of the fitted maximal effect; on the % scale 0 is the no-effect control and ±100 the full control effect; nearly all actives have a fitted effect of over 55% in size
miR-21 act: qHTS Assay for Modulators of miRNAs and/orActivators of miR-21; HeLa miR-21 FLuc reporter, luciferase, 48 h; Potency, µM (top dose mostly 38.3 µM), for the others: top-dose activity change, positive = activation, most hits filed as activators; 340,000 tested, under 10 active; AID 2288, 2010;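 further: % of control where 0% means no effect; miR-21 action dims this reporter so a rising signal means less miR-21 action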
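HeLa cells endogenously expressing miR-21, stably carrying CMV-driven firefly luciferase with a downstream miR-21 binding site, 2000 cells/well. Titrations up to approximately 40 uM, 48 hours; luciferase luminescence read.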
TDP1 cell CPT: qHTS for Inhibitors of human tyrosyl-DNA phosphodiesterase 1 (TDP1): qHTS in cells in presence of CPT; chicken DT40 Tdp1-/-;hTDP1 cells + 20 nM CPT, ATP luminescence, 48 h; Potency, µM (titrated, usually from 46.2 µM), inactives show at the top dose activity change, negative = growth inhibition, most hits filed as inhibitors; 12% of 420,000 active; AID 686979, 2013; further: potency means the concentration at half of the fitted maximal effect; on the % scale 0 is the no-effect control and ±100 the full control effect; nearly all actives have a fitted effect of over 55% in size
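Cell growth measured by CellTiter-Glo luminescence after a minimum 48 h, 37 C compound exposure with 20 nM CPT in Tdp1-knockout DT40 cells stably expressing hTDP1, seeded 400/well; qHTS titration format.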
DT40 TDP1 no CPT: qHTS for Inhibitors of human tyrosyl-DNA phosphodiesterase 1 (TDP1): qHTS in cells in absence of CPT | 15% of 420,000 active | DT40 Tdp1-/- hTDP1 cells, no CPT, ATP luminescence, 48 h | AID 686978, 2013 | Potency, µM (top dose mostly 46.2 µM), for inactives: top-dose activity change, negative = growth inhibition, usual class: inhibitors; further: potency means the concentration at half of the fitted maximal effect; on the % scale 0 is the no-effect control and ±100 the full control effect; nearly all actives have a fitted effect of over 55% in size
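Camptothecin absent (DMSO only). Human TDP1-complemented DT40 knockout cells, 400 cells/well, 37 °C for minimum 48 hr; ATP measured via CellTiter-Glo, 30 min dark incubation, luminescence.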
The depositor's hits bear a star; [ ] = another dose, or the depositor's remark. Shown are actives, neighbours in structure and some others; about 16% of the full set was active somewhere. Unless noted, the call rests on the fitted dose curve; in most records, active means well fitted curve in the direction sought with a large enough effect; inconclusive means small, poorly fitted or top-dose-only effect, or another doubt; inactive means no such curve, though single readings can be large; an effect the other way counts as inactive or inconclusive.

For COc1ccc2[nH]c3c(=O)n(Cc4ccc(C(=O)NCC5CCCO5)cc4)c(=S)[nH]c3c2c1 (centres undefined) the results were TDP1 inh inconclusive, uPA generation 11%, miR-21 act -2%, TDP1 cell CPT -10% and DT40 TDP1 no CPT -20%.
For CC1(C(=O)N/N=C/c2c(F)c(F)c(F)c(F)c2F)CC1(Cl)Cl (centres undefined) the results were uPA generation -2%, TDP1 cell CPT -20% and DT40 TDP1 no CPT inconclusive.
Cn1c(-[n+]2c(-c3ccccc3)cc(-c3ccccc3)cc2-c2ccccc2)nc2cc([N+](=O)[O-])ccc21 was read as TDP1 inh 8%, uPA generation 0%, miR-21 act 28%, TDP1 cell CPT inconclusive and DT40 TDP1 no CPT inconclusive.
`C=CCN1C(=O)c2cccc3c(Br)ccc(c23)C1=O` gave TDP1 inh 6%, uPA generation 5%, miR-21 act -2%, TDP1 cell CPT 13% and DT40 TDP1 no CPT 1%.
Screening O=C1c2ccccc2S(=O)(=O)N1CCS(=O)(=O)c1ccc(F)cc1 returned uPA generation -6%, miR-21 act -4%, TDP1 cell CPT 15% and DT40 TDP1 no CPT -8%.
NCC1OC(n2cnc3c(N)ncnc32)CC1O (centres undefined) was read as uPA generation 4%, TDP1 cell CPT -7% and DT40 TDP1 no CPT -19%.
For COc1cc(-c2cc(C(=O)OCC(=O)NC3CC3)c3ccccc3n2)cc(OC)c1OC the results were TDP1 inh -1%, uPA generation -2%, TDP1 cell CPT inconclusive and DT40 TDP1 no CPT 18µM*.
Cc1oc2cc3oc(=O)cc(C)c3cc2c1C was read as uPA generation -6%, miR-21 act -21%, TDP1 cell CPT -18% and DT40 TDP1 no CPT -13%.
`O=C(Nc1ccccc1)c1nnsc1S(=O)c1ccc(Cl)cc1` (centres undefined) gave TDP1 inh 5%, uPA generation -11%, miR-21 act inconclusive, TDP1 cell CPT 0.58µM* and DT40 TDP1 no CPT 0.82µM*.
COCOCCn1cc(CN2CCS(=O)(=O)N(Cc3ccc(-c4ccncc4)cc3)C(C)C2=O)nn1 (centres undefined) was read as TDP1 cell CPT -18% and DT40 TDP1 no CPT -16%.
For O=C(O)c1cccc(NS(=O)(=O)/C=C/c2ccccc2)c1 the results were TDP1 inh -4%, uPA generation 4%, miR-21 act 1%, TDP1 cell CPT -7% and DT40 TDP1 no CPT -11%.
For COC(=O)[C@@H](NC(=O)N1CCC(C)CC1)C(C)C the results were TDP1 inh -3%, uPA generation 1%, miR-21 act 1%, TDP1 cell CPT -8% and DT40 TDP1 no CPT -4%.
For O=C1c2cccc3cccc(c23)C(=O)N1OS(=O)(=O)c1ccc(Br)cc1 the results were TDP1 inh 2%, uPA generation 3%, miR-21 act -2%, TDP1 cell CPT inconclusive and DT40 TDP1 no CPT 10µM*.
`Cc1cccc(N2CCN(C(=O)CCCn3c(=O)c4cccn4c4cccnc43)CC2)c1C` gave TDP1 inh 5%, uPA generation -8%, miR-21 act 15%, TDP1 cell CPT inconclusive and DT40 TDP1 no CPT 18µM*.
For Cc1ccn2cc(-c3cccc(NC(=O)CCC(=O)O)c3)nc2c1 the results were uPA generation 3.5µM*, miR-21 act 25%, TDP1 cell CPT inconclusive and DT40 TDP1 no CPT inconclusive.
COc1cc(/C=C/[N+](=O)[O-])ccc1OC(=O)c1cc2ccccc2oc1=O was read as uPA generation -10%, miR-21 act 7%, TDP1 cell CPT inconclusive and DT40 TDP1 no CPT 26µM*.
For COc1ccc2nc(-n3c(O)c(C4=c5ccccc5=NC4=O)[nH]c3=S)sc2c1 the results were TDP1 inh -8%, uPA generation 0%, miR-21 act -14%, TDP1 cell CPT inconclusive and DT40 TDP1 no CPT 23µM*.
